Compound activity deposited in PubChem BioAssay by National Center for Advancing Translational Sciences (NCATS).
nsP2pro primary: blocks chikungunya virus nsP2 protease peptide cleavage. Potency, µM (top dose mostly 24.9 µM), without a hit: top-dose activity change, negative = inhibition, usual class: inhibitors. FRET peptide cleavage, nsP2pro, fluorescence 1 h. AID 1964107. Q8JUX6. 31,000 compounds, 1.1% hits; calls by dose curve; further: nearly all actives have a fitted effect of over 60% in size
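Enzyme 150 nM, substrate 2.5 uM (both final); Tris-HCl 10 mM pH 8.0 + 0.01% Tween 20; cpd up to 25 uM, 7 pts; 15 min preinc., 1 h RT; fluorescence ex 525/em 598.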
The depositor's hits bear a star; i = inactive; ! = not confirmed by another sample; [ ] = another dose, or the depositor's remark. The full list was thinned out, with hits kept by preference. On the % scale 0 is the no-effect control and ±100 the full control effect; potency means the concentration at half of the fitted maximal effect.

SMILES | nsP2pro primary
Cc1sc2c(c1C)c(=O)n(Cc1ccccc1)c(=O)n2Cc1ccc(F)cc1 | -12.6%
CCc1ccc(NCc2cc3cc(OC)c(OC)cc3n(CC(=O)Nc3cc(C)ccc3C)c2=O)cc1 | 10µM*
O=C(Nc1ccc(S(=O)(=O)Nc2ncc(-c3ccccc3)s2)cc1)c1ccc2ccccc2c1 | i
Cc1nc(-c2cccc(Cl)c2)n(CC(=O)NCc2ccc(F)cc2)c(=O)c1CCO | i
CC(=O)N1CCC(C(=O)NC2CCc3n[nH]c(=O)n3CC2)CC1 (stereo not drawn) | i
CC(C)=CCC/C(C)=C/CC/C(C)=C/CC/C(C)=C/CC1=C(C)C(=O)c2ccccc2C1=O | -27.4%
O=C([C@H](Cc1ccc(O[S+](=O)([O-])c2cccc3cccnc23)cc1)N[S+](=O)([O-])c1ccccn1)N1CCN(c2ccccc2)CC1 | i
O=C(c1ccc(Cl)cc1)N1CC(CO)C2(CCNCC2)C1 (stereo not drawn) | 7.94µM*
CCN1C(=O)C2CC3(CCN(C(=O)c4cc(C)n(CCOC)c4C)CC3)CN2C1=O (stereo not drawn) | -0.3%
CCOc1ccc(C(=O)Nc2ccc(-c3nnc4n3CCCCC4)cc2)cc1OCC | 10µM*
Cc1cccc(C(=O)Nc2ccc3ncnc(N4CCCCC4)c3c2)c1 | 33.7%
O=C(c1ccc(Cl)nc1)N1CCC2(CC1)CCN(Cc1cccs1)c1ccccc1O2 | -1.6%
c1ccc2c(Nc3ccn[nH]3)nc(-c3ccncc3)nc2c1 | 1.8%
CN(C)CCc1c[nH]c2ccc(CS(=O)(=O)N3CCCC3)cc12 | -11.7%
CC1(C)[C@H](C=C(Cl)Cl)[C@@H]1C(=O)OCc1c(F)c(F)cc(F)c1F | -4.1%
CCOC(=O)C1CCC(C(=O)Nc2ccc([S+](=O)([O-])Nc3nccs3)cc2)CC1 (stereo not drawn) | i
O=C(Nc1ccccc1C(=O)Nc1ccc(CCO)cc1)c1ccc([N+](=O)[O-])cc1 | 30.9%
COc1ccc(C(=O)N2CCN(c3ccc4c(c3)CCC(=O)N4)CC2)cc1OC | -14.8%
CS(=O)(=O)c1ccc(C(=O)OCC(=O)N2Cc3ccccc3C2)cc1[N+](=O)[O-] | 3.5%
Cc1cn([C@@H]2O[C@H](CO)[C@@H](O)[C@H]2O)c(=O)nc1N | -8.0%
COc1ccc(CN2CCc3nc(C(=O)NCCOc4ccccc4)oc3CC2)cn1 | 3.55µM*
CCC1C(=O)NCCN1Cc1cn(-c2cccc(F)c2)nc1-c1ccc(C)o1 (stereo not drawn) | 11.2µM*
CN(C)C(=O)N1CCN(C2CCNCC2)C(=O)C1 | 12.6µM*
Cn1c(=O)n(C)c2cc(N3CCCC3)c(NC(=O)Nc3ccccc3)cc21 | -12.1%
CC(=O)CCC1C(=O)N(c2ccccc2)N(c2ccccc2)C1=O | 4.7%
SMILES | nsP2pro primary
CCc1ccc(CN2CCc3nc(N4CCN(CC)CC4)ncc3C2)cc1 | 23.0%
O=C1COc2ccc(N3CCOCC3)nc2CN1Cc1ccc(F)cc1 | 11.2µM*
O=C(Nc1ccc(F)cc1)c1cc(-c2ccc[nH]2)n[nH]1 | 10µM*
Cc1cc(=O)oc2c3c(ccc12)OCN(Cc1ccc(Cl)cc1)C3 | 12.3%
CC(=O)Nc1sc2c(c1C#N)CCN(C(C)C)C2 | -9.5%
CCCCN(C)C(=O)c1c(C)sc2ccn(CCC)c(=O)c12 | -16.9%
O=C(NCc1ccc(F)cc1)c1nnc(Cc2cccc(F)c2)o1 | -13.6%
O=C(Nc1ccccc1)c1cnc(N2CCCCC2)c2ccccc12 | 13.5%
Cc1cccc(-c2ccc(=O)n(CC(=O)NCCc3ccccc3)n2)c1 | 0.0%
COc1ccc(CC(C)(C)NC[C@H](O)c2cc(O)cc3c2OCC(=O)N3)cc1 | -5.4%
CC(C)N[C@@H]1CCn2c(=O)[nH]c3cccc(c32)[C@H]1O | 11.1µM*
C[C@@H](OC(=O)/C=C/c1ccc(O)cc1)C1=C[C@]2(C=C[C@@H]3C(C(=O)O)=CO[C@@H](O[C@@H]4O[C@H](CO[C@@H]5O[C@H](CO)[C@@H](O)[C@H](O)[C@H]5O)[C@@H](O)[C@H](O)[C@H]4O)[C@@H]32)OC1=O | 20.8%[10 µM]
Cc1ccc(OCC(=O)N2CCN(CCc3ccncc3)CC2)cc1 | -27.3%
CCOC(=O)c1c(-c2ccc(C)cc2)csc1NC(=O)c1cc(-c2ccc(OC)cc2)on1 | -19.8%
CC(C)c1cccc(C(C)C)c1O | -4.7%
O=C(O)CC[C@@H](O)C(=O)O | -14.7%
Cc1oc2c(c1C(=O)N1CCN(C3CCCC3)CC1)CN(Cc1cccc(F)c1)CC2 | -14.0%
CNc1nc(C#N)c(-c2cccc3ccccc23)o1 | -4.2%
COc1ccc(-c2nc(-c3ccccc3)c(NCc3ccccc3)o2)cc1 | 7.2%[5.1 µM]
COc1ccc(-n2nc(C)c([C@@H]3C=C[C@@H](NCc4ccc(C(C)C)cc4)C3)c2C)cc1 | -19.8%[39.2 µM]
CC(=O)Nc1sc2c(c1-c1ccc(C#N)cc1)CCNC2 | -8.9%
O[C@@H]1CO[C@H]2[C@@H]1OC[C@@H]2n1nnnc1SCc1ccco1 | 11.2µM*
O=C(c1ccc(F)cc1)N1C[C@@H]2C[C@H](C1)c1ccc(NS(=O)(=O)Cc3ccccc3)c(=O)n1C2 | 12.6µM*
CCN(CC)C(=O)c1ccc2c(c1)ncn2-c1cccc(C)c1 | -5.7%
CC(N[C@H]1C[C@@H]1c1ccccc1)c1ccc2c(c1)OCCO2 (stereo partly drawn) | -14.7%
SMILES | nsP2pro primary
Cc1cc2c(s1)Nc1ccccc1N=C2N1CCN(C)CC1 | 11.1µM*!
O=C(c1ccc[nH]1)c1cc(Cl)ccc1NC(=O)[C@@H]1CCCN1 | -3.0%
CCCS(=O)(=O)Nc1ccc(=O)n2c1[C@@H]1C[C@@H](CN(C(=O)c3ccc(OC)cc3)C1)C2 | -8.6%
COc1cc(CC(=O)O)ccc1O | -21.8%
O=C1CCCC2=C1C(c1[nH]ncc1Cl)N=C(Nc1nc3ccc(Cl)cc3o1)N2 (stereo not drawn) | -3.5%
C=CC1(C)CC(O)C(C(=C)C(=O)OC)C(O)C1C(=C)CO (stereo not drawn) | -19.3%
O=C(NCc1ccnc2[nH]ccc12)c1ccc(Cl)cc1 | 14.1µM*
Nc1ncnc2c1ncn2C1O[C@H](COP(=O)(O)OP(=O)(O)OP(=O)(O)O)[C@@H](O)[C@H]1O (stereo partly drawn) | -17.2%
Cc1cc(O)c(-c2ccc([C@@H](C)CN(C)C)cc2)c2c1[nH]c(=O)c1sccc12 | -6.3%
Cc1nn(-c2ccccc2[N+](=O)[O-])c(C)c1[C@@H]1C=C[C@@H](NCc2ccc(C(C)C)cc2)C1 | 30.0%[39.2 µM]
Cc1ccc(OCCn2c(CCNC(=O)c3ccc[nH]3)nc3ccccc32)cc1 | -17.9%
O=C1CCC[C@@H]2[C@@H]3CCC[N@+]4([O-])CCC[C@H](CN12)[C@H]34 | -11.1%
Cc1cc(C)nc(NC(=S)N2CCN(c3ccc4c(c3)OCO4)CC2)c1 | 4.4%
